Assay results: PubChem BioAssay AID1159580 (chemical genetic matrix, 2015)
Where “and” joins values, the source holds several entries; their conditions need not be identical. Identical values can stand only once. Out of some 5,500 compounds screened, about 2,000 (36%) were called active. About 18% were inconclusive and are not listed. Cut-off read from the data, not from the text of the source: active = normalized growth mostly below about 0.91 (no sharp cut-off); inconclusive = no clear call, values can overlap the other calls; inactive = mostly above about 0.92. The list shows a part of the results.

Assay: chemical genetic growth profiling, strain panel (AID 1159580);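 note: tested at 20 µM; growth read once vehicle control cultures reached saturation at 30 °C; 1 = growth at the plate median or of vehicle wells; lower values mean less growth of the strain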
Settings: S. cerevisiae deletion strains, growth OD

Measured: normalized growth

CC[C@H]1OC(=O)[C@H](C)[C@@H](O[C@H]2C[C@@](C)(OC)[C@@H](O)[C@H](C)O2)[C@H](C)[C@@H](O[C@@H]2O[C@H](C)C[C@H](N(C)C)[C@H]2O)[C@](C)(O)C[C@@H](C)[C@@H]2N[C@@H](COCCOC)O[C@H]([C@H]2C)[C@]1(C)O
inactive: locus YAL021C, strain ccr4, hits give low values 0.991 | locus YAL026C, strain drs2, hits give low values 0.993 | locus YAL030W, strain snc1, hits give low values 0.999 | locus YBL061C, strain skt5, hits give low values 0.982 | locus YBR009C, strain hhf1, hits give low values 0.995 | locus YBR021W, strain FUR4, hits give low values 1.01 | locus YBR023C, strain chs3, hits give low values 0.993 | locus YBR171W, strain sec66, hits give low values 0.977 | locus YBR229C, strain ROT2, hits give low values 1.01 | locus YBR231C, strain swc5, hits give low values 0.992 | locus YBR279W, strain paf1, hits give low values 0.998 | locus YCL011C, strain gbp2, hits give low values 0.99 | locus YCL016C, strain dcc1, hits give low values 0.985 | locus YCL029C, strain bik1, hits give low values 1.01 | locus YCL061C, strain MRC1, hits give low values 0.982 | locus YCL069W, strain vba3, hits give low values 0.988 | locus YCR088W, strain abp1, hits give low values 0.999 | locus YDL005C, strain med2, hits give low values 0.978 | locus YDL035C, strain GPR1, hits give low values 1.01 | locus YDL040C, strain nat1, hits give low values 0.996 | locus YDL074C, strain BRE1, hits give low values 1.01 | locus YDL101C, strain DUN1, hits give low values 1.05 | locus YDL185W, strain tfp1, hits give low values 1 | locus YDL192W, strain arf1, hits give low values 1.01 | locus YDR001C, strain nth1, hits give low values 0.995 | locus YDR069C, strain doa4, hits give low values 0.995 | locus YDR101C, strain arx1, hits give low values 0.984 | locus YDR137W, strain rgp1, hits give low values 1 | locus YDR159W, strain sac3, hits give low values 0.985 | locus YDR162C, strain NBP2, hits give low values 1 | locus YDR195W, strain ref2 0.966 | locus YDR297W, strain sur2, hits give low values 1 | locus YDR318W, strain mcm21, hits give low values 1.01 | locus YDR334W, strain swr1, hits give low values 0.986 | locus YDR335W, strain msn5, hits give low values 0.998 | locus YDR388W, hits give low values 1.01 | locus YDR392W, strain spt3, hits give low values 0.989 | locus YDR502C, strain sam2, hits give low values 0.997 | locus YEL003W, strain gim4, hits give low values 1 | locus YEL037C, strain rad23, hits give low values 0.997 | locus YEL061C, strain CIN8 (second series), hits give low values 0.998 | locus YEL061C, strain CIN8, hits give low values 1.01 | locus YER015W, strain faa2, hits give low values 1 | locus YER016W, strain bim1, hits give low values 0.987 | locus YER110C, hits give low values 1.01 | locus YER111C, strain swi4, hits give low values 0.991 | locus YER155C, strain BEM2 (second series), hits give low values 0.999 | locus YER155C, strain BEM2, hits give low values 1.01 | locus YER167W, strain BCK2, hits give low values 1 | locus YFR010W, strain ubp6, hits give low values 0.988 | locus YGL078C, strain dbp3, hits give low values 1.01 | locus YGL167C, strain pmr1, hits give low values 0.991 | locus YGL173C, strain kem1, hits give low values 0.984 | locus YGL227W, strain vid30, hits give low values 0.99 | locus YGL240W, strain doc1, hits give low values 0.989 | locus YGL248W, strain PDE1, hits give low values 1.02 | locus YGL253W, strain hxk2, hits give low values 0.998 | locus YGR135W, strain pre9, hits give low values 1.04 | locus YGR252W, strain gcn5, hits give low values 0.991 | locus YHR013C, strain ard1, hits give low values 0.952 | locus YHR027C, strain rpn1, hits give low values 0.983 | locus YHR030C, strain SLT2, hits give low values 1 and 1.04 | locus YHR079C, strain IRE1 (second series), hits give low values 1.01 | locus YHR079C, strain IRE1, hits give low values 1.03 | locus YHR094C, strain hxt1, hits give low values 1.01 | locus YHR129C, strain ARP1, hits give low values 1.01 | locus YHR142W, strain chs7, hits give low values 0.997 | locus YHR200W, strain rpn10, hits give low values 1.01 | locus YIL066C, strain RNR3, hits give low values 1.01 | locus YIL073C, strain SPO22, hits give low values 1.06 | locus YIL125W, strain kgd1, hits give low values 1 | locus YIR030C, strain dcg1, hits give low values 1.02 | locus YJL092W, strain hpr5, hits give low values 0.991 | locus YJL095W, strain BCK1 (second series), hits give low values 0.982 | locus YJL095W, strain BCK1, hits give low values 1.06 and 1 | locus YJL115W, strain asf1, hits give low values 0.995 | locus YJL129C, strain trk1, hits give low values 1.01 | locus YJL134W, strain LCB3, hits give low values 1.01 | locus YJL154C, strain vps35, hits give low values 0.993 | locus YJL164C, strain tpk1, hits give low values 1 | locus YJL166W, strain qcr8, hits give low values 0.993 | locus YJL168C, strain set2, hits give low values 1 | locus YJL187C, strain SWE1 (second series), hits give low values 1.05 | locus YJL187C, strain SWE1, hits give low values 0.991 | locus YJR043C, strain POL32, hits give low values 0.989 | locus YJR066W, strain TOR1, hits give low values 0.982
